High-throughput results: PubChem BioAssay, National Center for Advancing Translational Sciences (NCATS)
ELG1 repair inh = ELG1-dependent DNA repair inhibition; Potency, µM (highest dose often 46.1 µM), without a hit: at the top dose activity change, negative = inhibition, hits mostly inhibitors; AID 504467; 330,000 compounds, 2.3% hits; HEK293T ELG1-luciferase reporter, luminescence, 16 h; DNA damage induced by 5-fluorouridine; further: on the % scale 0 is the no-effect control and ±100 the full control effect; nearly all actives have a fitted effect of over 55% in size
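In this reporter screen, reduction of luminescence relative to DMSO vehicle indicated activity. Compounds and 5-fluorouridine were added together to 2,000 cells per well, incubated for 16 hr at 37 °C, then developed with ONE-Glo.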
SMN2 splice enh = SMN2 splice variant enhancement | HEK293 SMN2-luciferase splicing reporter, luminescence, 30-36 h | Potency, µM (series often up to 46.1 µM), inactives show top-dose activity change, positive = activation, usual class: activators | 210,000 compounds, 2.8% hits | AID 1458; further: % of control where 0% means no effect; nearly all actives have a fitted effect of over 55% in size
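qHTS luciferase splicing reporter: luminescence rises when SMN2 exon 7 is included in transfected HEK293 cells. Compound exposure lasted 30-36 h at 37C, with 4.5 mM final sodium butyrate as control, followed by a ONE-Glo read.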
NPC1 promoter act = NPC1 promoter activation; Huh7 NPC1 promoter luciferase reporter, 24 h; Potency, µM (titrated, usually from 9.22 µM), inactives show top-dose activation, hits mostly activators; 320,000 compounds, 2.4% hits; further: % of control where 0% means no effect; nearly all actives have a fitted effect of over 60% in size
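Cells: Huh7 expressing luciferase under the NPC1 promoter, 1500/well. Seeded 2 h, compound added, incubated 24 h at 37 °C. Luciferase reagent, 10 min ambient, then luminescence.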
Rab9 promoter act = activates the Rab9 promoter. Huh7 Rab9 promoter-luciferase reporter, luminescence, 24 h. Potency, µM (top dose mostly 9.22 µM), without a hit: at the top dose activation, negative = inhibition, most hits filed as activators. 320,000 compounds, 2.8% hits. AID 485297; further: % of control where 0% means no effect; nearly all actives have a fitted effect of over 60% in size
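Luciferase signal after 10 min detection reagent at ambient indicates Rab9 promoter upregulation; stably transfected Huh7 cells were treated 24 h with compound in DMSO at 37 °C, 5% CO2.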
ELG1 genotoxic = inducers of genotoxicity in HEK293T ELG1-luciferase cells. Potency, µM (top dose mostly 46 µM), without a hit: at the highest dose activity change, positive = activation, hits mostly activators. HEK293T ELG1-luciferase reporter, luminescence, 16 h. 330,000 compounds, 1.3% hits; further: % of control where 0% means no effect; nearly all actives have a fitted effect of over 60% in size
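After overnight (16 hr) compound treatment at 37 °C, ELG1-luciferase HEK293T cells were lysed with ONE-Glo; luminescence quantified 30 min later at room temperature.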
FLuc modulator = inhibits or activates purified firefly luciferase, miR-21 counter-screen. P08659. purified FLuc, Km substrates, luminescence inhibition. Potency, µM (series often up to 57.5 µM), without a hit: at the top dose activity change, negative = inhibition, most hits filed as inhibitors. 360,000 compounds, 6.9% hits;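 further: plate controls were vehicle for no effect and reference inhibitor for full effect; nearly all actives have a fitted effect of over 55% in size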
Target sequence (P08659 whole entry, looked up): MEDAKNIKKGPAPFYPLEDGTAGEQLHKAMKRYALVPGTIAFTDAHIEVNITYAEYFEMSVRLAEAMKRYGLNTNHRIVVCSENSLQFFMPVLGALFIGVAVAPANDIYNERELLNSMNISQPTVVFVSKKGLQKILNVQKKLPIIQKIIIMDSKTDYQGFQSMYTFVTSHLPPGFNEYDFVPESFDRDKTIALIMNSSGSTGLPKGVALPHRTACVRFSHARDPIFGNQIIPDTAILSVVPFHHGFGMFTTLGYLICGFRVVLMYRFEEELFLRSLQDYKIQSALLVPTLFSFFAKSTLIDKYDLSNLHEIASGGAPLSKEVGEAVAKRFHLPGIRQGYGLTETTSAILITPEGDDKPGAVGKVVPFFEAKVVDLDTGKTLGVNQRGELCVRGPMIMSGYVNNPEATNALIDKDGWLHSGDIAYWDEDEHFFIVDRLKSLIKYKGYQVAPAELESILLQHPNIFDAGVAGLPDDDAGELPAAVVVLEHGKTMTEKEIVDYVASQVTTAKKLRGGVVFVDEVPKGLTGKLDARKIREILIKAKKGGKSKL
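Biochemical qHTS of compounds, final roughly 60 µM downward over six points, against 10 nM purified firefly luciferase using Km concentrations of substrates (10 uM D-luciferin, 10 uM ATP) in Tris acetate pH 7.5 buffer; luminescence output.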
Starred values were filed as active, the others as inactive; [ ] = remark or other dose. This is a sample that favours compounds with a hit; in the whole collection about 9.2% have one here. The call rests on the fitted dose curve; in most records, active means well fitted curve in the direction sought with a large enough effect; inconclusive means small, poorly fitted or top-dose-only effect, or another doubt; inactive means no such curve, though single readings can be large; an effect the other way counts as inactive or inconclusive. Potency means the concentration at half of the fitted maximal effect.

For CCCCc1nc(SCC(=O)Nc2cccc(Cl)c2)n[nH]1 the results were ELG1 repair inh 24.1%, NPC1 promoter act -0.6%, Rab9 promoter act 6.2%, ELG1 genotoxic -3.5% and FLuc modulator -0.5%.
Screening O=C(N/C(=C\c1ccccc1)C(=O)N1CCCCC1)c1ccco1 returned ELG1 repair inh -2.2%, NPC1 promoter act 3.6%, Rab9 promoter act 2.9%, ELG1 genotoxic -2.0% and FLuc modulator -0.1%.
CCS(=O)(=O)N1CC(=O)N(c2ccc(Cl)cc2)C(C)(C(=O)NC2CCCCC2)C1 (stereo not given) was read as FLuc modulator -1.2%.
CCCCN1CC(=O)N2[C@H]3c4cc(Cl)ccc4OC[C@@H]3[C@H](c3ccccc3)[C@]2(C)C1=O was read as ELG1 repair inh 18.3µM*, NPC1 promoter act 1.1%, Rab9 promoter act -9.6%, ELG1 genotoxic -4.0% and FLuc modulator 0.0%.
CCOc1ccccc1N1CCN(C(=O)c2cc(-c3cc(OC)ccc3OC)nc3ccccc23)CC1 was read as ELG1 repair inh 6.51µM*, NPC1 promoter act -2.8%, Rab9 promoter act 2.0%, ELG1 genotoxic -22.2% and FLuc modulator -16.1%.
For CCOc1ccc2nc(N3CCC(C(=O)N4CCN(c5ccccn5)CC4)CC3)sc2c1 the results were ELG1 repair inh 11.6µM*, SMN2 splice enh -86.4%, NPC1 promoter act -0.8%, Rab9 promoter act -14.8%, ELG1 genotoxic 7.31µM* and FLuc modulator 10.7µM*.
`Cc1nc(NC(=O)CCl)sc1C(=O)N(C)C` gave ELG1 repair inh -16.5%, NPC1 promoter act -8.4%, Rab9 promoter act -13.0%, ELG1 genotoxic -7.7% and FLuc modulator -0.4%.
`Cc1cccc(OCc2nc(CC(=O)Nc3ccc(C)c(C)c3)cs2)c1` gave FLuc modulator -17.6%.
CCOC(=O)C(=CNc1cc(Cl)c(-c2ccco2)c(Cl)c1)C(=O)OCC was read as ELG1 repair inh 20.6µM*, NPC1 promoter act -2.3%, Rab9 promoter act -2.4%, ELG1 genotoxic -5.0% and FLuc modulator inconclusive.
`CC(=O)Nc1ccc2nc(NC(=O)CS(=O)(=O)c3ccccc3)sc2c1` gave ELG1 repair inh 4.2%, NPC1 promoter act 2.4%, Rab9 promoter act -7.6%, ELG1 genotoxic 1.5% and FLuc modulator inconclusive.
Screening COc1ccc(-c2cc(C(=O)Nc3c(C)n(C)n(-c4ccccc4)c3=O)c3ccccc3n2)cc1OC returned ELG1 repair inh 7.3µM*, NPC1 promoter act -1.2%, Rab9 promoter act 1.1%, ELG1 genotoxic -6.0% and FLuc modulator 21.3µM*.
Screening O=C(O/N=C1/CCCc2occc21)c1ccccc1 returned ELG1 repair inh 29.6%, SMN2 splice enh -6.9%, NPC1 promoter act -4.6%, Rab9 promoter act 0.0%, ELG1 genotoxic 2.0% and FLuc modulator 2.13µM*.
`Cc1cc(C)c(C#N)c(SCc2nc3ccccc3c(=O)[nH]2)n1` gave ELG1 repair inh inconclusive, SMN2 splice enh 0.794µM*, NPC1 promoter act inconclusive, Rab9 promoter act inconclusive, ELG1 genotoxic 8.2µM* and FLuc modulator 2.39µM*.
`CC1(C)Cc2c(sc3c2c(=N)n(Cc2ccco2)c(=O)n3CC(=O)Nc2ccccc2)CO1` gave ELG1 repair inh 9.2µM*, SMN2 splice enh inconclusive, NPC1 promoter act 4.5%, Rab9 promoter act -0.7%, ELG1 genotoxic 2.0% and FLuc modulator -5.6%.
CN1C2C(Br)CCCCN2c2ccc(F)cc2S1(=O)=O (stereo not given) was read as ELG1 repair inh 1.5%, NPC1 promoter act 0.4%, Rab9 promoter act 9.6%, ELG1 genotoxic 0.3% and FLuc modulator -3.9%.
